Screening results: PubChem, Broad Institute
Only a sample is shown.
aSyn UTR act – Activators working through SNCA 5'UTR binding (MLPCN); alpha-synuclein 5'UTR reporter, activators screen; activity score, % (tested at 7.5 µM), hits read low; actives 7.1% (n = 300,000); in the data active means activity score below about -60%
Active calls of the source: *.

SMILES | aSyn UTR act
CN(C)c1ccc(NC(=S)c2ccccn2)cc1 | 97
COc1ccc2nc(NC(=O)C34CC5CC(CC(NC(C)=O)(C5)C3)C4)sc2c1 | -94*
C=CCNC(=O)CCc1nnc(C2(c3ccc(Cl)cc3)CCC2)o1 | -120*
O=C(Nc1ccc2nn(-c3ccccc3)nc2c1)c1ccco1 | -255*
O=C(NCCOc1ccccc1)c1cc2ccccc2o1 | -81*
CCCCC(=O)Nc1cc2nn(-c3ccc(OC)cc3)nc2cc1C | -67*
Brc1ccc2ncnc(NCc3ccco3)c2c1 | -64*
C=CCSc1nc2ccccc2n1C(=O)/C=C/c1ccc(OC)c(OC)c1 | -219*
Fc1ccc2c(c1)/C(=N/Nc1ccccn1)CCS2 | -72*
O=C(N/N=C/c1ccccc1O)c1cccc(C(F)(F)F)c1 | 82
Cc1nc2c3cnn(-c4ccc(C)c(C)c4)c3ncn2n1 | -191*
O=C(Nc1ccc(Cl)cn1)C1COc2ccccc2O1 (stereo not given) | -137*
Cc1cccc(OCCN2C(=O)c3ccccc3C2=O)c1 | -67*
Nc1nc(COc2ccccc2)cs1 | -67*
O=C(c1ccccc1)c1cccc(NC(=O)c2ccc(Br)o2)c1 | -90*
CCOc1ccc(N(CC(=O)Nc2ccc(C)cc2)S(C)(=O)=O)cc1 | -113*
Cc1nnsc1S(=O)c1ccc(Cl)c(Cl)c1 (stereo not given) | -89*
COc1cccc(/C=C/C(=O)c2c(O)cc(C)oc2=O)c1O | -111*
N#C/C(=C\c1ccccc1)c1ccccn1 | -100*
CCn1c(=NC(=O)c2ccco2)sc2cccc(F)c21 | -126*
CCOC(=O)C1(CCOc2ccccc2)CCN(Cc2ccc(O)c(Cl)c2)CC1 | 108
O=C(Nc1ccc(F)cc1)Nc1nnc(-c2ccco2)s1 | -100*
O=C(NCc1ccco1)C(=O)c1c[nH]c2ccccc12 | -79*
Cc1ccccc1-c1noc(C2CCCCC2)n1 | -71*
O=S1(=O)CCN2C=C(Br)C=C(Br)C2=N1 | -72*
SMILES | aSyn UTR act
CC(=O)Nc1ccccc1C(=O)C(=O)Nc1ccc(Cl)cc1 | -106*
CC(C)(C)n1cnc2cc(NCc3cccs3)ccc21 | -102*
O=C(NNC(=S)Nc1ccc(Cl)cc1)c1ccccc1 | -87*
O=C(Nc1cccc(F)c1)c1ccc2c(c1)OCCO2 | -111*
CCN(c1ccccc1)c1ncnc2c1cnn2-c1ccccc1 | -150*
Fc1ccccc1-c1csc(-c2cccnc2)n1 | -105*
Cc1ccc2oc(-c3ccco3)cc(=O)c2c1 | -171*
O=C(N/N=C/C=C/c1ccc([N+](=O)[O-])cc1)c1cccs1 | -77*
CCc1ccc(NC(=S)Nc2cc(C(=O)O)ccc2N2CC3CC(C2)c2cccc(=O)n2C3)cc1 (stereo not given) | -114*
COCCn1c(C)cc(C(=O)CSc2nc3ccccc3s2)c1C | 53
O=C(N/N=C/c1ccccc1F)NC1CCCCC1 | -130*
COc1ccc(NC(=O)c2cnn(-c3ccccc3)c2C)cc1OC | -153*
Cc1ccc(/C=C/C(=O)Nc2nc3ccccc3[nH]2)cc1 | -186*
COC(=O)C1C(=O)c2c([nH]c(C(=O)OC3CCCC3)c2C)CC1C (stereo not given) | -131*
Cc1ccc2nc(Cc3ccc(N)cc3)oc2c1 | -108*
Nc1ccc(-c2cc3ccccc3oc2=O)cc1 | 106
Cc1sc(NC(=O)COc2ccccc2)c(C#N)c1C | -91*
COc1ccc(NC(=O)c2cc(Br)c(Br)s2)cn1 | -69*
O=C1C(=O)c2c(C(=O)c3ccccc3)coc2-c2ccccc21 | -105*
Cc1ccccc1C(=O)N1CCN(c2ccc(NC(=O)c3ccc4c(c3)OCO4)cc2)CC1 | 48
CCCc1cc(=O)n2[nH]c(-c3ccc(Cl)cc3)cc2n1 | -141*
COc1ccc(N=Nc2c(N)n[nH]c2N)cc1 | -85*
Nc1cnc(-c2ccccc2)nc1Cl | -63*
O=C(Nc1ccc(Cl)cc1)NC1CCCCC1 | -175*
Cc1ccc2[nH]c3c(N4CCCCCC4)ncnc3c2c1 | -127*
SMILES | aSyn UTR act
Cc1ccc(NC(=O)c2nnn(-c3ccc4c(c3)OCCO4)c2N)cc1 | -149*
Cc1cc(C(=O)CS(=O)(=O)c2ccc(F)cc2)cc(C)c1O | -80*
COCCN(C(C)=O)c1nnc(-c2ccccn2)s1 | -66*
c1ccc2cc(-c3csnn3)ccc2c1 | -74*
CSc1ccccc1OCc1cc(C(=O)N(C)CC2COCCO2)no1 (stereo not given) | -83*
O=C(/C=C/c1ccco1)Nc1cccc(NC(=O)/C=C/c2ccco2)n1 | -193*
O=C(Nc1ccc(Cl)c(Cl)c1)c1ccc(Cn2cc(Cl)cn2)cc1 | -120*
CCOC(=O)c1ccc(NC(=O)c2nc(S(=O)(=O)Cc3ccccc3)ncc2Cl)cc1 | 54
COc1cc(/C=C2\C(=O)N(CCC#N)N=C2C)ccc1OCC(=O)Nc1ccccc1 | -164*
Cc1nn(C)c(C)c1CNC(=O)Nc1cccc(Cl)c1 | -106*
COc1ccc(Cn2c(SCc3ccccc3C)nc3cc(OC)c(OC)cc3c2=N)cc1 | 93
CCCCc1ccc(NC(=O)Nc2cccnc2)cc1 | -102*
CCOC(=O)c1ccc(N/C=C2/CCCC(C)C2=O)cc1 (stereo not given) | -153*
CC(C)c1ccc(/C=C2\SC(=O)N(CC(=O)NCCCn3ccnc3)C2=O)cc1 | -110*
O=C(COC(=O)c1cc(Cl)ccc1O)c1ccc2c(c1)OCO2 | -122*
c1ccc(CSc2nnc(Cc3ccccc3)o2)cc1 | -71*
Cc1ccc(NC(=S)Nc2ccc3cn[nH]c3c2)cc1 | -83*
COc1ccc(O)c(C(=O)C2c3ccccc3C(=O)N2c2ccc(C)cc2)c1 (stereo not given) | -116*
Cc1nn(-c2ccccc2Cl)c(Cl)c1/C=N/Nc1cccc(C(=O)O)c1 | 103
Cc1ccc(C(=O)N2c3ccccc3CC2C)o1 (stereo not given) | -92*
O=C(NCC1CCCCC1)c1cc2ccccc2cc1O | -109*
N#Cc1ccccc1OCc1nnc(-c2ccccc2Br)o1 | -178*
Cc1ccccc1C(=O)Nc1ccc(N2CCCC2)cc1 | -154*
O=C(COc1ccc(/C=N/NC(=O)c2ccncc2)cc1)Nc1ccccc1 | -72*
COCCn1c(C)cc(C(=O)COC(=O)c2ccc3ncsc3c2)c1C | -151*
SMILES | aSyn UTR act
COc1ccc(NC(=O)c2cc(-c3ccccc3Cl)on2)cc1 | -125*
Cc1ccc2nc(C(O)C(O)c3nc4ccc(C)cc4[nH]3)[nH]c2c1 (stereo not given) | -159*
Cc1nc2sc(-c3ccccc3)cc2c(=O)n1N | 75
COc1ccc2nc(NC(=O)CSc3cn[nH]n3)sc2c1 | -68*
O=C(NCCc1ccc(Cl)cc1)c1cccs1 | -156*
CCn1c(=O)c(C(=O)Nc2ccsc2C(=O)OC)c(O)c2ccccc21 | -65*
COc1cc(-c2nnn(CC(=O)NC3CCS(=O)(=O)C3)n2)ccc1OCc1ccccc1 (stereo not given) | -126*
Cc1ccc(C(=O)Nc2ccnc(-c3cccnc3)n2)cc1 | -269*
c1ccc2nc(-c3nc4ccccc4[nH]3)ccc2c1 | 74
Nc1[nH]ncc1N=Nc1ccc(Cl)cc1 | -89*
CCN1CCN(Cc2ccc(NC(=O)c3ccc(C)c(NC(=O)C(=O)c4c[nH]c5ccccc45)c3)cc2C(F)(F)F)CC1 | 112
CCCC(=O)Nc1ccc2c(c1)Cc1ccccc1-2 | -138*
O=C(Nc1nnc(SCc2ccccc2F)s1)C1=COCCO1 | -117*
